The antibiotic and cytotoxicity screens of Wong et al. (2023)
About 1,500 (3.8%) of roughly 39,000 compounds were called active. This is one part of a sample in which actives are shown more often than they occur.

test system: HSkMC (human skeletal muscle cells); assay: cytotoxicity call (relative viability < 0.9); conditions: 10 µM

| Structure (SMILES) | cytotoxicity call |
| --- | --- |
| COc1ccc(NC(=O)Nc2cccc3c2O[C@@H](CN(C)Cc2ccc(Oc4ccccc4)cc2)[C@H](C)CN([C@@H](C)CO)C3=O)cc1 | inactive |
| Cc1ccc(S(=O)(=O)N(C)C[C@@H]2Oc3c(NC(=O)Nc4ccc(C(F)(F)F)cc4)cccc3C(=O)N([C@H](C)CO)C[C@@H]2C)cc1 | inactive |
| C[C@@H]1CN([C@@H](C)CO)C(=O)c2cc(NS(=O)(=O)c3ccccc3)ccc2O[C@H]1CN(C)Cc1ccc(-c2ccccc2)cc1 | inactive |
| CCc1c(C)c2cc3c(-c4ccccc4)coc3cc2oc1=O | inactive |
| O=C(C[C@H]1C=C[C@@H](NC(=O)Cc2ccccn2)[C@@H](CO)O1)NCCCN1CCOCC1 | inactive |
| CC1COC2=C1C(=O)C(=O)c1c2ccc2c1CCCC2(C)C (configuration not stated) | active |
| Cc1noc(C)c1NC(=O)Nc1cccc2c1O[C@H](CN(C)Cc1ccc(C(F)(F)F)cc1)[C@@H](C)CN([C@@H](C)CO)C2=O | inactive |
| N[C@H](C(=O)O)[C@@H](OCc1ccccc1)C(=O)O | inactive |
| Cc1ncc(NC(=O)c2ccc(CN3CCN(C)CC3)c(C(F)(F)F)c2)cc1Nc1nccc(-c2cccnc2)n1 | inactive |
| C[C@@H]1CN([C@@H](C)CO)C(=O)c2cc(NC(=O)Nc3ccc(F)cc3)ccc2O[C@@H]1CN(C)CC1CCCCC1 | inactive |
| COc1ccc2c3c([nH]c2c1)[C@@H](CO)N(CC1CCCCC1)C[C@]13CCN(CC1)C(=O)Nc1cccc(c1)F | active |
| COc1cccc(C(=O)Nc2ccc3c(c2)C(=O)N(C)[C@@H]2CC[C@H](CC(=O)NCCCN4CCOCC4)O[C@H]2CO3)c1 | inactive |
| CC(C)NC(=O)N[C@H]1C=C[C@H](CC(=O)NCCN2CCCC2)O[C@H]1CO | inactive |
| O=C1O[C@@H](c2ccccc2)[C@@H](c2ccccc2)N2[C@@H](c3ccc(O)cc3)[C@]3(C(=O)Nc4ccccc43)[C@@H](C(=O)N3CCCCCCC3)[C@H]12 | inactive |
| C[C@@H]1CC[C@@]2(OC1)O[C@H]1C[C@H]3[C@H]4CC=C5C[C@@H](O[C@@H]6O[C@H](CO)[C@@H](O[C@@H]7O[C@@H](C)[C@H](O)[C@@H](O)[C@H]7O[C@@H]7O[C@@H](C)[C@H](O)[C@@H](O)[C@H]7O)[C@H](O)[C@H]6O)CC[C@]5(C)[C@@H]4CC[C@]3(C)[C@H]1[C@@H]2C | active |
| COc1ccccc1C#Cc1ccc2c(c1)O[C@H](CN(C)Cc1cncnc1)[C@H](C)CN([C@@H](C)CO)S2(=O)=O | inactive |
| COC(=O)[C@H](Cc1ccccc1)N1CC2=CCCC=C[C@H]2[C@@H]1[C@@H](O)CCn1cc(CCC(=O)NO)nn1 | inactive |
| C[C@@H]1CN([C@@H](C)CO)C(=O)c2cc(NC(=O)CCCN(C)C)ccc2O[C@H]1CN(C)S(=O)(=O)c1ccc(Cl)cc1 | inactive |
| C[C@@H]1CN([C@@H](C)CO)C(=O)c2cc(NC(=O)Nc3ccc(C(F)(F)F)cc3)ccc2O[C@@H]1CN(C)Cc1ccc(-c2ccccc2)cc1 | active |

| Structure (SMILES) | cytotoxicity call |
| --- | --- |
| CCCCc1oc2ccccc2c1C(=O)c1cc(I)c(OCCN(CC)CC)c(I)c1 | active |
| COc1ccc(CN(C)C[C@H]2OCCCC[C@H](C)Oc3ccc(NC(=O)Nc4cccc5ccccc45)cc3C(=O)N([C@H](C)CO)C[C@@H]2C)cc1 | inactive |
| C[C@H](CO)N1C[C@H](C)[C@@H](CN(C)Cc2ccc(Cl)c(Cl)c2)Oc2ccc(NC(=O)NC3CCCCC3)cc2CC1=O | inactive |
| C[C@H]1CCCCO[C@H](CN(C)C(=O)Nc2ccc3c(c2)OCO3)[C@@H](C)CN([C@@H](C)CO)C(=O)c2cc(NC(=O)CCC(F)(F)F)ccc2O1 | inactive |
| COc1ccc(NC(=O)Nc2ccc3c(c2)C(=O)N([C@H](C)CO)C[C@H](C)[C@H](CN(C)C(=O)Nc2c(C)noc2C)OCCCC[C@H](C)O3)cc1 | inactive |
| C=CC[C@H](CC(=O)N(CCO)Cc1ccccc1)C(=O)NC[C@@H](OC(=O)[C@@H](CC=C)Cc1ccc(F)cc1)c1ccccc1 | inactive |
| C[C@H]1CCCCO[C@H](CN(C)S(=O)(=O)c2ccc(Cl)cc2)[C@@H](C)CN([C@@H](C)CO)C(=O)c2cc(NS(=O)(=O)c3ccc(Cl)cc3)ccc2O1 | inactive |
| C=CCC[C@H](Cc1ccc(F)cc1)C(=O)OC[C@@H](NC(=O)[C@@H](CC=C)CC(=O)N(CCO)Cc1ccccc1)c1ccccc1 | active |
| COc1ccc2c(-c3ccc(Cl)cc3)c(C)oc2c1 | inactive |
| C[C@H](CO)N1C[C@H](C)[C@@H](CN(C)S(=O)(=O)c2cccs2)OCCCC[C@H](C)Oc2ccc(NC(=O)Nc3ccc(C(F)(F)F)cc3)cc2C1=O | inactive |
| CO[C@@]12[C@@H]3N[C@@H]3CN1C1=C(C(=O)C(N)=C(C)C1=O)[C@@H]2COC(N)=O | active |
| Cc1noc(C)c1NC(=O)N(C)C[C@@H]1OCCCC[C@@H](C)Oc2ccc(NS(=O)(=O)c3ccc(Cl)cc3)cc2C(=O)N([C@H](C)CO)C[C@H]1C | inactive |
| COc1ccc(CN(C)C[C@@H]2OCCCC[C@@H](C)Oc3ccc(NC(=O)Nc4ccccc4)cc3C(=O)N([C@@H](C)CO)C[C@@H]2C)cc1 | inactive |
| C[C@H](CO)N1C[C@H](C)[C@H](CN(C)Cc2ccc(C(F)(F)F)cc2)Oc2c(NC(=O)Nc3ccc(C(F)(F)F)cc3)cccc2C1=O | inactive |
| COc1ccc(NC(=O)N(C)C[C@@H]2OCCCC[C@H](C)Oc3ccc(NC(=O)Cc4ccccc4)cc3C(=O)N([C@H](C)CO)C[C@@H]2C)cc1 | inactive |
| Cc1ccc(S(=O)(=O)N(C)C[C@H]2OCCCC[C@@H](C)Oc3ccc(NC(=O)CCC(F)(F)F)cc3C(=O)N([C@H](C)CO)C[C@H]2C)cc1 | inactive |
| C=CCC[C@H](Cc1ccc(F)cc1)C(=O)O[C@@H](CNC(=O)[C@H](CC=C)CC(=O)N(CCO)Cc1ccccc1)c1ccccc1 | inactive |
| C[C@@H]1CN([C@H](C)CO)C(=O)c2c(c3ccccc3n2C)-c2ccccc2CO[C@H]1CN(C)Cc1ccc(C(F)(F)F)cc1 | active |
| Cc1noc(C)c1NC(=O)Nc1cccc2c1O[C@H](CN(C)Cc1ccc(C(F)(F)F)cc1)[C@H](C)CN([C@@H](C)CO)C2=O | inactive |
